Conditions in all cases: 25 µM; exposure: 24-48 hpf
Experiment [1] has as its system Danio rerio Tg(wt1b:EGFP) embryo, pronephros. Briefly: glomerular separation, fold change vs DMSO control; higher = glomeruli further apart (abnormal). In a few lines: (§1)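 Dechorionated Tg(wt1b:EGFP) zebrafish embryos were incubated at 28.5°C from 24 to 48 hpf with 25 μM compound in HEPES-buffered E3 containing 0.5% DMSO and 0.003% PTU. Distances and angles between 16 manually set points on maximum projections of dorsal pronephros images were measured in Fiji, with values over 2 SD from the feature mean excluded. Each feature is a fold change relative to the mean of same-day DMSO-treated embryos.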

Experiment [2] shares this test system. Briefly: glomerular width (mean of left and right), fold change vs DMSO control; higher = wider glomerulus. In a few lines: as §1
The test system is the same in experiment [3]. In words: fraction of imaged embryos annotated as normal kidney; higher = less nephrotoxic; extreme values may be limits of the assay. The method, boiled down: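 The value given is the share of embryos in each treatment scored as having a normal kidney. To obtain it, dechorionated Tg(wt1b:EGFP) zebrafish embryos were treated from 24 to 48 hpf at 28.5°C with 25 μM compound in 0.5% DMSO, in 5 mM HEPES-buffered E3 with 0.003% PTU. Pronephroi were imaged by widefield fluorescence (470 nm, 10 z-slices), and every embryo was annotated by hand from maximum projections.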

Experiment [4] shares this test system. Briefly: pronephric angle neck segment to proximal convoluted tubule (mean of left and right), fold change vs DMSO control; higher = larger pronephric angle. In a few lines: as §1

Counter-ions that a name gives are not always drawn. ± gives the standard deviation or the standard deviation of the averaged measurements.

The compound `C[N+]1(C)[C@@H]2CC[C@H]1C[C@@H](OC(=O)C(CO)c1ccccc1)C2` (stereo partly specified) [Methylatropine nitrate] came in with a glomerular separation in experiment [1] of 1.01 ± 0.39. Besides, the glomerular width in experiment [2] worked out at 0.936 ± 0.028. For the same compound, in experiment [3], the “fraction of imaged embryos annotated as normal kidney” value (“fraction of imaged embryos annotated” for short) came out at 0.917. Further, the “pronephric angle neck segment” value in experiment [4] worked out at 1.06 ± 0.017.

`CC(=O)O[C@H]1C[C@@H]2CC[C@@H]3[C@H](CC[C@@]4(C)[C@H]3C[C@H]([N+]3(C)CCCCC3)[C@@H]4OC(C)=O)[C@@]2(C)C[C@@H]1[N+]1(C)CCCCC1` [Pancuronium bromide]: the glomerular separation in experiment [1] was determined as 1.23 ± 0.41. Further, the glomerular width in experiment [2] was 0.928 ± 0.13. Moreover, in experiment [3], the “fraction of imaged embryos annotated” value is 1. In addition, the “pronephric angle neck segment” value in experiment [4] amounted to 0.955 ± 0.047.

For `CC[N+]1(C)CCCC(OC(=O)C(O)(c2ccccc2)c2ccccc2)C1` (stereo unspecified) [Pipenzolate bromide], the glomerular separation in experiment [1] was determined as 0.89 ± 0.28. In addition, the glomerular width in experiment [2] was 1.051 ± 0.0016. The “fraction of imaged embryos annotated” value in experiment [3] was found to be 0.909. Further, the “pronephric angle neck segment” value in experiment [4] was 0.981 ± 0.037.

In experiment [1], `CN[C@@H]1C[C@@H](c2ccc(Cl)c(Cl)c2)c2ccccc21` [Indatraline hydrochloride] returned a glomerular separation of 0.788 ± 0.28. In addition, the glomerular width in experiment [2] was determined as 1.04 ± 0.011. Besides, in experiment [3], the “fraction of imaged embryos annotated” value came to 0.833. Also, the “pronephric angle neck segment” value in experiment [4] was determined as 0.9756 ± 0.0089.

On to `C[C@]12CC[C@@H](O)C[C@@H]1CC[C@@H]1[C@@H]2CC[C@]2(C)C(=O)CC[C@@H]12` [Androsterone], for which the glomerular separation in experiment [1] amounted to 0.907 ± 0.17. The glomerular width in experiment [2] is 0.991 ± 0.038. For the same compound, the “fraction of imaged embryos annotated” value in experiment [3] was 0.75. Also, in experiment [4], the “pronephric angle neck segment” value stood at 0.999 ± 0.015.

Consider `CC(NC(C)(C)C)C(=O)c1cccc(Cl)c1` (stereo unspecified) [Bupropion hydrochloride], for which the glomerular separation in experiment [1] amounted to 0.797 ± 0.2. This compound also gave a glomerular width in experiment [2] of 1.026 ± 0.0015. For the same compound, in experiment [3], the “fraction of imaged embryos annotated” value turned out to be 1. Also, the “pronephric angle neck segment” value in experiment [4] came to 1.03 ± 0.011.

As for `C[C@]12CC[C@@H](O)C[C@H]1CC[C@@H]1[C@@H]2CC[C@]2(C)C(=O)CC[C@@H]12` [3-alpha-Hydroxy-5-beta-androstan-17-one], the glomerular separation in experiment [1] turned out to be 1.13 ± 0.44. The glomerular width in experiment [2] came to 0.982 ± 0.066. Further, the “fraction of imaged embryos annotated” value in experiment [3] was determined as 0.75. In addition, in experiment [4], the “pronephric angle neck segment” value was 1 ± 0.013.

On to `CN1C(=O)CCS(=O)(=O)C1c1ccc(Cl)cc1` (stereo unspecified) [Chlormezanone], for which the glomerular separation in experiment [1] was 1.15 ± 0.46. This compound also displayed a glomerular width in experiment [2] of 1.05 ± 0.11. Besides, the “fraction of imaged embryos annotated” value in experiment [3] worked out at 0.545. Moreover, the “pronephric angle neck segment” value in experiment [4] turned out to be 0.989 ± 0.059.

In turn, `C[C@@H]1O[C@@H](O[C@@H]2C=C3CC[C@@H]4[C@H](CC[C@]5(C)[C@@H](c6ccc(=O)oc6)CC[C@]45O)[C@@]3(C)CC2)[C@H](O)[C@H](O)[C@H]1O` [Proscillaridin A] displayed a glomerular separation in experiment [1] of 3.66 ± 1.1. Besides, the glomerular width in experiment [2] came out at 0.716 ± 0.029. Also, the “fraction of imaged embryos annotated” value in experiment [3] was 0. Besides, the “pronephric angle neck segment” value in experiment [4] worked out at 1.2604 ± 0.00066.

Compound `C[N+]1(C)CCCC(OC(=O)C(O)(c2ccccc2)c2ccccc2)C1` (stereo unspecified) [Mepenzolate bromide] showed a glomerular separation in experiment [1] of 1.4 ± 0.8. Moreover, in experiment [2], the glomerular width worked out at 1.01 ± 0.011. For the same compound, the “fraction of imaged embryos annotated” value in experiment [3] is 0.727. The “pronephric angle neck segment” value in experiment [4] was 1 ± 0.054.

In the case of `CN1[C@@H]2CC[C@H]1C[C@@H](OC(=O)C(CO)c1ccccc1)C2` (stereo partly specified) [Atropine sulfate monohydrate], the glomerular separation in experiment [1] turned out to be 1.25 ± 0.3. In addition, the glomerular width in experiment [2] was 1.04 ± 0.011. Moreover, the “fraction of imaged embryos annotated” value in experiment [3] was 1. The “pronephric angle neck segment” value in experiment [4] is 1 ± 0.063.

In experiment [1], `CN(C)C(=O)Oc1cccc([N+](C)(C)C)c1` [Neostigmine bromide] came in with a glomerular separation of 0.984 ± 0.28. Further, in experiment [2], the glomerular width came out at 0.859 ± 0.034. Moreover, the “fraction of imaged embryos annotated” value in experiment [3] was 0.667. Besides, the “pronephric angle neck segment” value in experiment [4] came to 1.09 ± 0.053.

`CCC1(c2ccc(N)cc2)CCC(=O)NC1=O` (stereo unspecified) [Glutethimide, para-amino] had a glomerular separation in experiment [1] of 1.05 ± 0.27. This compound had a glomerular width in experiment [2] of 1.04 ± 0.036. The “fraction of imaged embryos annotated” value in experiment [3] is 0.667. In experiment [4], the “pronephric angle neck segment” value was determined as 1.05 ± 0.021.

For the compound `CC1OC(OC2/C=C/C=C/C=C/C=C/CC/C=C/C=C/[C@H](C)[C@@H](O)[C@@H](C)[C@H](C)OC(=O)CC(O)CC(O)CC(O)CCC(O)C(O)C[C@]3(O)CC(O)C(C(=O)O)C(C2)O3)C(O)C(N)C1O` (stereo partly specified) [Nystatine], the glomerular separation in experiment [1] turned out to be 0.778 ± 0.16. Moreover, in experiment [2], the glomerular width stood at 0.994 ± 0.05. For the same compound, the “fraction of imaged embryos annotated” value in experiment [3] was determined as 1. The “pronephric angle neck segment” value in experiment [4] stood at 1.05 ± 0.053.

Take `C[C@]12CC[C@@H]3c4ccc(OC(=O)N(CCCl)CCCl)cc4CC[C@H]3[C@@H]1CC[C@@H]2O` [Estramustine]: in experiment [1], the glomerular separation was determined as 2.15 ± 0.79. The compound also returned a glomerular width in experiment [2] of 0.792 ± 0.018. In addition, the “fraction of imaged embryos annotated” value in experiment [3] turned out to be 0.333. Further, the “pronephric angle neck segment” value in experiment [4] is 1.1 ± 0.03.

Consider `CC(C)(C)NCC(O)c1ccccc1Cl` (stereo unspecified) [Tulobuterol], for which the glomerular separation in experiment [1] is 1.02 ± 0.37. This compound gave a glomerular width in experiment [2] of 0.9779 ± 0.007. The “fraction of imaged embryos annotated” value in experiment [3] amounted to 0.917. In addition, the “pronephric angle neck segment” value in experiment [4] stood at 1.01 ± 0.039.

For `CCn1cc(C(=O)O)c(=O)c2cc3c(cc21)OCO3` [Oxolinic acid], the glomerular separation in experiment [1] was determined as 0.66 ± 0.37. The same compound gave a glomerular width in experiment [2] of 1.06 ± 0.096. Also, in experiment [3], the “fraction of imaged embryos annotated” value was 0.583. Further, the “pronephric angle neck segment” value in experiment [4] was determined as 0.799 ± 0.024.

`CN1[C@@H]2CC[C@H]1C[C@@H](OC(=O)[C@H](CO)c1ccccc1)C2` [Hyoscyamine (L)]: the glomerular separation in experiment [1] amounted to 0.956 ± 0.51. Also, the glomerular width in experiment [2] turned out to be 1.06 ± 0.03. For the same compound, in experiment [3], the “fraction of imaged embryos annotated” value came out at 0.75. For the same compound, the “pronephric angle neck segment” value in experiment [4] was found to be 0.999 ± 0.012.

For `COc1ccc(C(CN(C)C)C2(O)CCCCC2)cc1` (stereo unspecified) [Venlafaxine], the glomerular separation in experiment [1] was 0.684 ± 0.13. The same compound came in with a glomerular width in experiment [2] of 1.023 ± 0.0059. In addition, in experiment [3], the “fraction of imaged embryos annotated” value is 0.917. In addition, the “pronephric angle neck segment” value in experiment [4] is 0.925 ± 0.013.

Consider `O=C(CCCN1CCC(n2c(=O)[nH]c3ccccc32)CC1)c1ccc(F)cc1` [Benperidol], for which the glomerular separation in experiment [1] is 1.04 ± 0.25. For the same compound, the glomerular width in experiment [2] is 0.951 ± 0.034. In experiment [3], the “fraction of imaged embryos annotated” value was 0.917. Moreover, in experiment [4], the “pronephric angle neck segment” value worked out at 0.992 ± 0.033.

In turn, `S=C(NC1CCCCC1)N1CCC(c2cnc[nH]2)CC1` [Thioperamide maleate] registered a glomerular separation in experiment [1] of 1.28 ± 0.6. Also, the glomerular width in experiment [2] was 0.974 ± 0.011. Further, in experiment [3], the “fraction of imaged embryos annotated” value came to 0.917. In addition, in experiment [4], the “pronephric angle neck segment” value is 1.06 ± 0.013.

On to `NCC(CC(=O)O)c1ccc(Cl)cc1` (racemic) [Baclofen (R,S)], for which, in experiment [1], the glomerular separation is 0.757 ± 0.3. Further, the glomerular width in experiment [2] is 0.933 ± 0.0029. In experiment [3], the “fraction of imaged embryos annotated” value was 0.833. Also, the “pronephric angle neck segment” value in experiment [4] came out at 0.829 ± 0.056.

`CC(CCc1ccccc1)NC(C)C(O)c1ccc(O)cc1` (stereo unspecified) [Nylidrin] displayed a glomerular separation in experiment [1] of 0.871 ± 0.34. This compound registered a glomerular width in experiment [2] of 1.02 ± 0.035. In experiment [3], the “fraction of imaged embryos annotated” value worked out at 0.917. Besides, in experiment [4], the “pronephric angle neck segment” value is 1 ± 0.02.

In turn, `C[C@]12CCC(=O)C(O)=C1CC[C@@H]1[C@@H]2CC[C@]2(C)C(=O)CC[C@@H]12` [Formestane] gave a glomerular separation in experiment [1] of 1.16 ± 0.45. The glomerular width in experiment [2] worked out at 0.866 ± 0.031. Besides, in experiment [3], the “fraction of imaged embryos annotated” value turned out to be 0.917. For the same compound, the “pronephric angle neck segment” value in experiment [4] amounted to 0.9657 ± 0.0071.

(Values after the supplement of paper PMC7366291.)
